According to PubChem BioAssay:
Active and inactive are the calls of the source.

Columns and labels:
[1] = compound effects on differentiated 3T3-L1 adipocyte viability – cell-based, 3T3-L1 adipocytes, calcein-AM fluorescence, 48 h, basal, profiling panel (AID 1163); settings: 3T3-L1 adipocytes viability, higher = more signal
[2] = compound effects on hepatocellular carcinoma cell viability – HepG2, calcein-AM fluorescence, 48 h, basal, profiling panel (AID 1164); settings: higher = more signal
[3] = compound effects on multiple myeloma cell viability – MM1S, calcein-AM fluorescence, 48 h, basal, profiling panel (AID 1165); settings: higher = more signal;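 note: viability of MM1S multiple myeloma cells under basal unstimulated conditions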
[4] = calcein-AM signal in unstimulated myeloma cells – cell-based, calcein-AM fluorescence, 48 h, PK04 Diversity Set, profiling panel (AID 1166); settings: RPMI8226 myeloma viability, higher = more signal;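 note: cells grown under basal conditions without added stimulus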
[5] = JC-1 mitochondrial signal, unstimulated HepG2 cells – cell-based, JC-1 fluorescence, 24 h, 100 nL compound, profiling panel (AID 1167); settings: HepG2 mitochondrial potential, higher = more signal
[6] = JC-1 mitochondrial signal, unstimulated adipocytes – cell-based, JC-1 fluorescence, 3T3-L1 adipocytes, 24 h, 100 nL compound, profiling panel (AID 1168); settings: JC-1 mitochondrial fluorescence, higher = more signal, called active from +8 up or from −8 down
[7] = JC-1 mitochondrial signal, unstimulated myeloma cells – cell-based, JC-1 fluorescence, RPMI8226, 24 h, 100 nL compound, profiling panel (AID 1169); settings: JC-1 mitochondrial potential fluorescence, higher = more signal
[8] = JC-1 mitochondrial signal, unstimulated MM1S myeloma – cell-based, JC-1 fluorescence, 24 h, 100 nL compound, profiling panel (AID 1170); settings: MM1S mitochondrial potential, higher = more signal
[9] = resazurin metabolic signal in A549 cells – cell-based, resazurin fluorescence, 24 h, PK04 Diversity Set, profiling panel (AID 1171); settings: A549 viability, higher = more signal, called active from +8 up or from −8 down
[10] = resazurin metabolic signal in HepG2 cells – cell-based, resazurin fluorescence, 24 h, PK04 Diversity Set, profiling panel (AID 1172); settings: HepG2 viability, higher = more signal
[11] = budding yeast growth changes without added modifier – OD600, strain BY4716, 24 h, basal condition, primary screen (AID 1173); settings: S. cerevisiae BY4716 growth, OD600, 24 h; higher = more signal, called active from +8 up or from −8 down
[12] = viability profiling in MM1S myeloma cells – cell-based, resazurin fluorescence, basal, 24 h, PK04 Diversity Set, profiling panel (AID 1174); settings: higher = more signal, called active from +8 up or from −8 down
[13] = target: Dihydroorotate dehydrogenase (quinone), mitochondrial (Plasmodium falciparum (isolate 3D7)) (UniProt Q08210); assay: inhibition of P. falciparum DHODH – biochemical, C-terminal His tag, absorbance 600 nm, primary screen (AID 1175); settings: PfDHODH enzyme, DCIP absorbance 600 nm; higher = more signal, called active from +8 up or from −8 down;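 note: recombinant parasite enzyme with a five histidine tag at its C terminus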
Dihydroorotate dehydrogenase (quinone), mitochondrial (Plasmodium falciparum (isolate 3D7)), sequence (Q08210 whole entry, looked up): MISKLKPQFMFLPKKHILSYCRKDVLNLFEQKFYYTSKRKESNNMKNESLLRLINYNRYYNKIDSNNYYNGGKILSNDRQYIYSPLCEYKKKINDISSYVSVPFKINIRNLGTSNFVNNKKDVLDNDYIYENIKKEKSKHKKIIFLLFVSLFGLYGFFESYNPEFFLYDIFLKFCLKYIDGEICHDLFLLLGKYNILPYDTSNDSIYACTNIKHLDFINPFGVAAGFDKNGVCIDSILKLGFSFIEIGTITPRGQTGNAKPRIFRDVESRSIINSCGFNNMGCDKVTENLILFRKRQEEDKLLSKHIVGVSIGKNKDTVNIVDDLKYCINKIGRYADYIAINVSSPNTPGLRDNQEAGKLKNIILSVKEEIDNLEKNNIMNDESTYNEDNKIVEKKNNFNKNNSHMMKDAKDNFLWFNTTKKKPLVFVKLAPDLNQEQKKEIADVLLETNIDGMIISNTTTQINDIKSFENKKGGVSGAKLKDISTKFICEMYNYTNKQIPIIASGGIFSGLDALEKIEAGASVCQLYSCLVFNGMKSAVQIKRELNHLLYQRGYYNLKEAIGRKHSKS

[14] = growth modulation of vineyard yeast isolate – strain RM11-1a, OD600, basal, 24 h, primary screen (AID 1177);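 note: cultures grown under basal conditions with no added stressor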; settings: S. cerevisiae RM11-1a growth, OD600, 24 h; higher = more signal, called active from +8 up or from −8 down
[15] = growth of efflux-deficient E. coli DRC39 – strain DRC39, OD650, 24 h, E. coli filamentation inducers, primary screen (AID 1178);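 note: growth measured as culture turbidity by optical density at 650 nm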; settings: E. coli DRC39 acrAB, higher = more signal, called active from +8 up or from −8 down
[16] = growth of efflux-deficient E. coli DRC39 – strain DRC39, OD650, 48 h, E. coli filamentation inducers, primary screen (AID 1179);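 note: screen aims at cell division blockers that make cells filament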; settings: E. coli DRC39 delta-acrAB growth, higher = more signal, called active from +8 up or from −8 down
[17] = viability profiling in RPMI8226 myeloma cells – cell-based, resazurin fluorescence, basal, 24 h, PK04 Diversity Set, profiling panel (AID 1180); settings: higher = more signal;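 note: RPMI8826 multiple myeloma cell line at 5000 cells per well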
[18] = target: E3 ubiquitin-protein ligase XIAP (Homo sapiens) (UniProt P98170); assay: small molecules binding XIAP protein – biophysical, small-molecule microarray, fluorescence 635 nm, primary screen (AID 1181); settings: higher = more signal;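 note: score merges 667 nm emission and signal to noise over triplicate slides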
E3 ubiquitin-protein ligase XIAP (Homo sapiens), sequence (P98170 whole entry, looked up, the tested form may be a part): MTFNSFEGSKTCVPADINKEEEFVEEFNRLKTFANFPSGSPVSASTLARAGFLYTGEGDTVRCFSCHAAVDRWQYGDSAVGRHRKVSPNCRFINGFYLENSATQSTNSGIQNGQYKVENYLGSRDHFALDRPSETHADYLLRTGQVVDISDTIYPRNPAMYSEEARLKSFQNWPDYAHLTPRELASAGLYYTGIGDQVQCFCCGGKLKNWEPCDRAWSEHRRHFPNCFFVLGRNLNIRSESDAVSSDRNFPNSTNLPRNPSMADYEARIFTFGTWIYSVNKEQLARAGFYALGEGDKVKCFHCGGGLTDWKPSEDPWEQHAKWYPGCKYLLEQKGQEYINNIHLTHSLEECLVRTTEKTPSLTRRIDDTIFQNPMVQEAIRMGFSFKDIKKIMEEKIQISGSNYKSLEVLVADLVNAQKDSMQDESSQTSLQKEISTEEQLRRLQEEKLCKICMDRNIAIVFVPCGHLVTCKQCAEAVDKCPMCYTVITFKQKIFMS

[19] = test system: XIP peptide (Xip251-270) binding; assay: XIP fragment 251-270 binding compounds – biochemical, small-molecule microarray, fluorescence 635/667 nm, 0.1 µg/mL protein, primary screen (AID 1182); settings: fluorescent protein binding, 635 nm, higher = more signal, called active from +8 up or from −8 down
[20] = test system: XIP peptide (Xip251-270); assay: compounds binding XIP fragment 251-270 – biochemical, small-molecule microarray, fluorescence 635/667 nm, 0.5 µg/mL protein, primary screen (AID 1183); settings: fluorescence 635 nm, higher = more signal

| Compound | z-score [1] | z-score [2] | z-score [3] | z-score [4] | z-score [5] | z-score [6] | z-score [7] | z-score [8] | z-score [9] | z-score [10] | z-score [11] | z-score [12] | composite z-score [13] | z-score [14] | z-score [15] | z-score [16] | z-score [17] | composite z-score [18] | composite z-score [19] | composite z-score [20] |
| --- | --- | --- | --- | --- | --- | --- | --- | --- | --- | --- | --- | --- | --- | --- | --- | --- | --- | --- | --- | --- |
| Cc1ccc(N2C(=O)c3ccccc3[C@](C)(C(=O)NC3CC3)[C@@H]2c2ccc(CO)cc2)nc1 | 0.995 | 0.0786 | 0.47 | 0.442 | 0.587 | -0.73 (inactive) | 0.36 | 0.259 | 1.1 (inactive) | 0.403 | -1.76 (inactive) | 1.55 (inactive) | 0.0264 (inactive) | -0.224 (inactive) | 0.256 (inactive) | 0.143 (inactive) | 1.51 | 0.0253 | -0.485 (inactive) | -0.777 |
| C#CCN1C(C(=O)OCC)OC[C@H]1c1ccccc1 (stereo not given in full) | 0.714 | -0.0851 | 0.712 | -0.181 | 1.06 | 0.842 (inactive) | 0.297 | -0.316 | -0.282 (inactive) | 0.513 | -6.25 (inactive) | 1.49 (inactive) | 0.253 (inactive) | -2.24 (inactive) | 2.47 (inactive) | 0.724 (inactive) | 0.0912 | -0.227 | -0.0319 (inactive) | -0.258 |
| COC(=O)C(CC#Cc1ccc2c(c1)[C@]1(C(=O)N2)[C@H](c2ccccc2OCCO)N2[C@H](c3ccccc3)[C@H](c3ccccc3)OC(=O)[C@H]2[C@@H]1C(=O)N1CCCCCCC1)C(=O)OC | 1.89 | -0.0172 | 0.578 | -0.576 | 0.87 | -0.239 (inactive) | -0.395 | -1.32 | 1.9 (inactive) | 0.0437 | 1.31 (inactive) | 1.19 (inactive) | -2.8 (inactive) | 1.23 (inactive) | 0.723 (inactive) | -0.34 (inactive) | 1.17 | 1.72 | 6.51 (inactive) | 0.937 |
| COCCOC(=O)N1C(=O)[C@@]2(c3cc(C#CCNC(N)=O)ccc31)[C@H](c1ccccc1OCCO)N1[C@H](c3ccccc3)[C@H](c3ccccc3)OC(=O)[C@H]1[C@@H]2C(=O)Nc1nc2ccccc2s1 | 1.32 | -0.272 | -1.56 | 0.501 | -2.92 | 1.04 (inactive) | -1.06 | -1.32 | 0.627 (inactive) | 0.0177 | -0.267 (inactive) | 1.22 (inactive) | -0.183 (inactive) | 1.17 (inactive) | -0.17 (inactive) | 0.599 (inactive) | 1.39 | 0.396 | -0.377 (inactive) | 0.501 |
| COCCCN1C(=O)[C@@]2(Cc3ccccc31)c1ccccc1C(=O)N(Cc1ccccc1Cl)[C@H]2c1ccc(CO)cc1 | -0.414 | 0.0836 | 0.712 | 0.485 | 1.58 | 1.33 (inactive) | 0.15 | 0.828 | -0.306 (inactive) | -0.384 | -0.846 (inactive) | 0.686 (inactive) | -12.4 (active) | -0.921 (inactive) | 0.56 (inactive) | 0.891 (inactive) | 0.902 | -0.0699 | -0.31 (inactive) | 0.107 |
| C=C(COC)/C(=C/C[C@H](OC(C)=O)c1cccc(OCCO)c1)c1cc(C(=O)OC)ccc1OC | 0.81 | -2.15 | 0.0939 | -1.1 | 0.616 | 1.88 (inactive) | -0.252 | 0.471 | -1.03 (inactive) | -0.231 | -17.6 (active) | 0.975 (inactive) | -9.35 (active) | -21.4 (active) | 1.24 (inactive) | 0.802 (inactive) | 0.59 | 0.0077 | 0.876 (inactive) | 0.876 |
| COc1ccc([Si](C)(C)[C@@H]2[C@@H](CC(=O)N3CCC[C@H]3CO)O[C@]3(C(=O)N(Cc4ccc(N5CCC5=O)cc4)c4ccccc43)[C@H]2C)cc1 | 0.592 | -3.27 | -2.7 | -4.39 | -1.56 | 1.28 (inactive) | -1.18 | -1.66 | -1.99 (inactive) | -1.43 | -1.17 (inactive) | -2.01 (inactive) | -2.42 (inactive) | 0.613 (inactive) | 1.34 (inactive) | 1.2 (inactive) | -5.16 | -0.117 | 1.15 (inactive) | 0.713 |
| COCCOC(=O)N1C(=O)[C@@]2(c3cc(C#CCNC(N)=O)ccc31)[C@H](C(=O)NC[C@H](O)c1ccccc1)[C@H]1C(=O)O[C@H](c3ccccc3)[C@H](c3ccccc3)N1[C@@H]2c1ccc(O)cc1 | 0.539 | 0.315 | -0.825 | 0.987 | -0.549 | 0.962 (inactive) | 0.161 | -0.29 | 0.0618 (inactive) | 0.141 | -0.331 (inactive) | 0.751 (inactive) | -0.263 (inactive) | 0.436 (inactive) | -0.17 (inactive) | 0.316 (inactive) | 1.46 | 0.166 | 1.29 (inactive) | 0.178 |
| O=C(NCC(F)(F)F)[C@@H]1c2ccccc2C(=O)N(C2Cc3ccccc3C2)[C@H]1c1ccc(CO)cc1 | 0.752 | -0.016 | 0.557 | -1.11 | 3.1 | 0.676 (inactive) | 0.0903 | -0.0546 | 1.05 (inactive) | 0.983 | -1.06 (inactive) | 1.49 (inactive) | -1.16 (inactive) | -0.763 (inactive) | 0.46 (inactive) | 0.249 (inactive) | 1.61 | -0.22 | -0.729 (inactive) | -1.33 |
